A selection: hits, their analogues and other compounds. The true share with any hit is near 4%.
PAX8 inh HTS: inhibitors of PAX8-driven TPO luciferase reporter, primary screen, RMG-I cells, single concentration | SteadyGlo, 24 h | actives 1.2% (n = 360,000) | inhibition, % at 12.6 µM;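 active means mean replicate inhibition at least 60% with every replicate also reaching 60%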;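 further: luciferase light reporting Pax8 driven TPO promoter activity; plate controls were median of neutral control wells for no effect and mitoxantrone controls for full effect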
Shn3 3UTR inh: reduction of Shn3 3'UTR firefly luciferase signal, primary screen, Schnurri-3 inhibitor project, cell-based, Clone20 osteoblasts, set 2; Clone20 osteoblast Shn3 3'UTR firefly luciferase, 24 h; inhibition, % at 12.5 µM; actives 0.52% (n = 360,000);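 active means mean inhibition of at least 75% with every replicate also reaching 75%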;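 further: 0% = median of neutral control wells and 100% = pilot-screen positive control compound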
Gli-Sufu block: Gli-Sufu pathway antagonists, primary screen, luciferase luminescence, Sufu-KO-LIGHT cells, uHTS. Sufu-KO-LIGHT fibroblasts, Gli luciferase reporter luminescence. inhibition, % at 5 µM. actives 0.74% (n = 340,000). AID 588413, 2011;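 active means inhibition above about 55%, limit read from the data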;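 further: 0% = DMSO-treated cells and 100% = wells with medium but no cells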
Mdm2 MdmX PPI: inhibitors of human Mdm2-MdmX association, primary screen, cell-based, luminescence, split luciferase, SaOS-2, uHTS. Protein Mdm4 (Homo sapiens) + E3 ubiquitin-protein ligase Mdm2 (Homo sapiens), …. SaOS-2 split-luciferase Mdm2/MdmX complementation. inhibition, % at 8 µM. actives 3% (n = 330,000);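 active means inhibition of at least 50% at 8 µM in the primary screen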
Target sequence (O15151 whole entry, looked up): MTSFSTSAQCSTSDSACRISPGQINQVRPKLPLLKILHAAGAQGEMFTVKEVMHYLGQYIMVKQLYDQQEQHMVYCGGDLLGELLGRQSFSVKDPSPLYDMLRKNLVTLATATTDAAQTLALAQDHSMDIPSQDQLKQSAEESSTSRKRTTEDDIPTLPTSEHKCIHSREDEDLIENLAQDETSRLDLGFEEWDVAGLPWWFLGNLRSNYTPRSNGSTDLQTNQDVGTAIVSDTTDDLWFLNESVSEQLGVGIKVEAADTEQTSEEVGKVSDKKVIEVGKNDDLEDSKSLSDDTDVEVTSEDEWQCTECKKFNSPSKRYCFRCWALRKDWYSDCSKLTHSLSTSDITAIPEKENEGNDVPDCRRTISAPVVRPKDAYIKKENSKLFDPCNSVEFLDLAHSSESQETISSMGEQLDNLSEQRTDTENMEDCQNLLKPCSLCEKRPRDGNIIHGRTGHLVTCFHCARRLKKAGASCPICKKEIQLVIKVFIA
Target sequence (Q00987 whole entry, looked up): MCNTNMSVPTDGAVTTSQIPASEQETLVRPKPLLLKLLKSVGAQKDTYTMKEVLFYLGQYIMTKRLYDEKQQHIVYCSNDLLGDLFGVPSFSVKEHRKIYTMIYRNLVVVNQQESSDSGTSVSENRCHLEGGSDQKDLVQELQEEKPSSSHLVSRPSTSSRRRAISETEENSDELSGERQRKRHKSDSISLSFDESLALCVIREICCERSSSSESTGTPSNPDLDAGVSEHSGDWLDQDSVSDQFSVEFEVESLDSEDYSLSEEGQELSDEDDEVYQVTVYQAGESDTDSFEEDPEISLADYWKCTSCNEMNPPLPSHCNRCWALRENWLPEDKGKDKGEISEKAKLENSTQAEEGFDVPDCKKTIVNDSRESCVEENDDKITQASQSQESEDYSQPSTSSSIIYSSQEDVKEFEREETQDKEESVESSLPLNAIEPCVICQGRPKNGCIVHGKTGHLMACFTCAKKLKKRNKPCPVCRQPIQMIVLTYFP
CSC inhib: cancer stem cell viability inhibitors, primary screen, luminescence; inhibition, % at 7.5 µM; actives 1.1% (n = 300,000); cancer stem cell-like cells viability; in the data active means inhibition above about 75%; tested in HMLE shEcad cells
Beta cell apopt: inhibitors of cytokine-induced beta cell apoptosis, primary screen, luminescence. INS-1E cytokine-induced death, ATP luminescence, 48 h; percent of positive-control rescue, neutral wells zero. protection from apoptosis, % (concentration not given with the values). actives 0.8% (n = 300,000). AID 435005, 2010;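 active means Every replicate reaches about 75%, or at least half do and their mean reaches it too, limit read from the data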;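 further: 0% = cytokine-treated negative control wells and 100% = positive control rescue; higher means more ATP so stronger rescue from cytokine killing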
Mdm2 MdmX conf: Mdm2-MdmX complex disruptors, retested hits, confirmation, luminescence, single concentration. Mdm2-MdmX binding, luminescent assay. AID 489028, 2010. actives 55% (n = 10,000). inhibition, % at 8 µM. shares compounds with Mdm2 MdmX PPI; in the data active means inhibition above about 40%
Full FLuc ctr: full-length luciferase signal inhibition, confirmation, counter-screen for Mdm2/MdmX interaction inhibitor project, cell-based, single concentration, SaOS-2. actives 77% (n = 6,200). SaOS-2 full-length luciferase counterscreen, luminescence. inhibition, % at 8 µM. AID 504607, 2011. shares compounds with Mdm2 MdmX PPI;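 active means mean inhibition at 8 µM reaching about 37%, which flags the compound as non-specific, limit read from the data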;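 further: p53-null SaOS-2 cells with luciferase driven by a doxycycline-inducible promoter; compound on cells about two nights before reading with doxycycline added after day one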
* hit, by the source's call; ? = inconclusive; . = not tested or not shown; ! = repeats disagree.

SMILES | PAX8 inh HTS | Shn3 3UTR inh | Gli-Sufu block | Mdm2 MdmX PPI | CSC inhib | Beta cell apopt | Mdm2 MdmX conf | Full FLuc ctr
CCN(CC)S(=O)(=O)c1ccc(N/N=C(\C)c2ccc(OC)cc2O)nc1 | 46.2 | 91.2* | 24.6 | 57.5* | 47.8 | 96.7* | 31.9 | .
CC(C)(C)OC(=O)NCCOCCOCCNc1ncnc2ccc(Br)cc12 | -10.8 | . | . | . | . | . | . | .
Cc1ccc(-n2ncc3c(N4CCN(c5ccccc5)CC4)ncnc32)c(C)c1 | 35.1 | 80.4 | 20.5 | 70.2* | 31.2 | . | 69.5* | 64.0*
COc1ccc(C/C(N)=N/OC(=O)C(c2ccccc2)c2ccccc2)cc1OC | . | 15.9 | -5.0 | 45.9 | 32.2 | -0.7 | . | .
CC(C)(C)OC(=O)NCc1ccc(NC(=O)c2nc[nH]c2C(=O)NCCNC(=O)c2[nH]cnc2C(=O)Nc2ccc(CNC(=O)OC(C)(C)C)cc2)cc1 | . | -15.2 | 4.5 | 74.1* | . | 81.2* | 23.8 | .
Cc1onc(-c2ccccc2)c1C(=O)N1CCN(c2ccccc2)CC1 | 7.5 | 8.8 | 2.3 | 28.7 | -1.4 | 1.4 | . | .
COC(=O)/C(=C1/Oc2cc(C)oc(=O)c2S1)C(F)(F)F | . | 96.7* | 33.9 | 100.2* | -14.0 | -6.4 | 99.8* | 51.0*
COc1cc(/C=N/Nc2nc(Nc3ccc(C)cc3)nc(-n3nc(C)cc3C)n2)cc(OC)c1OC | 89.5* | 70.7 | 12.3 | 59.3* | 0.6 | 51.1 | 72.7* | 62.0*
Cc1ccc(S(=O)(=O)CC(=O)N(CCCN2CCOCC2)c2nc3c(F)cccc3s2)cc1 | . | -50.2 | -5.0 | 2.3 | -6.3 | -3.4 | . | .
COc1ccc(/C=C2\SC(=S)N(CCC(=O)N3CCOCC3)C2=O)cc1 | -6.8 | -24.8 | -10.5 | 48.6 | 13.7 | -9.5 | . | .
C[C@@H]1CN([C@@H](C)CO)S(=O)(=O)c2ccc(C3=CCCC3)cc2O[C@@H]1CN(C)CC1CCOCC1 | -21.9 | . | . | . | . | . | . | .
C[C@@H]1CCCCO[C@@H](CN(C)C(=O)NC2CCCCC2)[C@@H](C)CN([C@H](C)CO)C(=O)c2cc(NC(=O)Nc3ccc(C(F)(F)F)cc3)ccc2O1 | 17.2 | . | . | . | . | . | . | .
COc1ccc2ccccc2c1/C=N/NC(=O)c1nnn(-c2nonc2N)c1C(C)C | 1.8 | -3.8 | -0.2 | 18.6 | 28.9 | 3.1 | . | .
CC(=O)Oc1ccc(N(C(C)=O)S(=O)(=O)c2ccccc2)c2ccccc12 | -1.9 | 19.0 | . | . | . | . | . | .
CC(=O)c1sc2c(c1OC(=O)c1ccc(Cl)cc1Cl)c(=O)n(-c1ccccc1)c(=S)n2-c1ccccc1 | -14.8 | -8.8 | 10.8 | 94.5* | 67.2 | -0.9 | 92.4* | 12.1
O=C1Nc2ccc(Br)cc2C12NNc1ccccc1O2 (stereo not given) | 7.5 | -17.0 | 1.9 | 76.4* | 82.5* | -2.5 | 22.6 | .
Cc1ccc2nc(C(F)(F)F)c(C#N)c(N)c2c1 | . | -22.0 | -8.3 | 85.0* | 23.3 | -33.7 | 67.2* | 25.7
COc1ccc(/C=C2\SC(N3CCCCC3)=NC2=O)cc1OC | -5.1 | -17.5 | -1.0 | 22.8 | -10.2 | -0.1 | . | .
C=C1C(=O)O[C@@H]2C[C@@H](C)[C@@H]3C=CC(=O)[C@@]3(C)[C@@H](OC(C)=O)[C@H]12 | 102.3* | . | 95.8* | 100.3* | 85.0* | 136.0* | 99.6* | 51.3*
Cc1cc(C)c2oc(-c3ccc(Cl)c(NC(=O)c4ccc(C#N)cc4F)c3)nc2c1 | . | -23.0 | 13.0 | 69.4* | 7.3 | -7.9 | -11.6 | .
C/C=C/c1ccc([C@H]2[C@@H](CO)N(C(=O)Cc3cccnc3)[C@H]2CNC(C)=O)cc1 | -2.9 | . | . | . | . | . | . | .
CCc1ccc(-c2cc(C)no2)cc1S(=O)(=O)N1CCN(c2ccccc2)CC1 | 6.4 | 9.8 | 4.9 | 59.5* | 62.1 | 6.0 | 43.1* | 46.6*
COc1ccc(C(C[N+](=O)[O-])c2c(-c3ccccc3)cc3ccccn23)cc1 (stereo not given) | -7.5 | -21.5 | -4.3 | 96.4* | ? | -7.9 | 16.5 | .
Nc1ncnc(NCc2ccc(F)cc2)c1[N+](=O)[O-] | -18.6 | 5.0 | -16.5 | 68.6* | -14.9 | -24.4 | 61.5* | 27.0
O=C(C[C@H]1CC[C@H]2[C@@H](COC[C@@H](O)CN2C(=O)Nc2ccccc2)O1)NC1Cc2ccccc2C1 | 18.9 | . | . | . | . | . | . | .
SMILES | PAX8 inh HTS | Shn3 3UTR inh | Gli-Sufu block | Mdm2 MdmX PPI | CSC inhib | Beta cell apopt | Mdm2 MdmX conf | Full FLuc ctr
CN(C)CC(=O)Nc1ccc2c(c1)[C@@H]1C[C@H](CC(=O)NCc3ccccc3)O[C@@H](CO)[C@@H]1O2 | -1.3 | . | . | . | . | . | . | .
Cc1ccc(O)c(C(=O)/C=C/c2ccc3c(c2)OCCO3)c1 | -23.5 | -40.3 | 1.0 | 51.8* | 25.9 | 0.8 | 24.1 | .
COc1ccc(N2CCN(C(=O)COCc3cc(-c4ccc5c(c4)OCO5)on3)CC2)cc1 | -6.5 | 19.1 | 23.8 | -4.6 | 2.6 | -6.9 | . | .
Cc1ccc(-c2csc3nc4c5ccccc5c(NCCCN(C)C)nn4c(=O)c23)cc1 | 19.8 | 25.5 | 14.5 | 100.3* | -6.9 | 6.5 | 50.3* | 64.1*
CN(CC(=O)Nc1ccccc1Br)C(=O)c1cccnc1Nc1cccc(C(F)(F)F)c1 | 10.2 | 5.1 | 10.3 | 56.4* | . | 0.6 | -3.0 | .
Cc1cc(C)c(C(=O)Cn2cnc3cc([N+](=O)[O-])ccc3c2=O)cc1C | 2.4 | 5.6 | 7.3 | -0.2 | 7.0 | -1.1 | . | .
CCOC(=O)Nc1nc(-c2ccccc2)c(C(=O)c2ccc(Cl)cc2)s1 | . | 18.1 | -9.4 | 65.8* | 80.6* | 19.3 | 59.9* | 105.6*
ClC(Cl)(Cl)c1nc2ccccc2n2nncc12 | 86.3* | 7.6 | 22.8 | 76.8* | 49.0 | 23.5 | 60.2* | 31.8
CC(C)Cn1c(N)c(C(=O)CSc2cc(Cl)ccc2Cl)c(=O)n(C)c1=O | . | . | . | 68.8* | 36.9 | 23.7 | -2.3 | .
Cn1cc([N+](=O)[O-])c(C(=O)Nc2ccc(Br)cn2)n1 | . | -9.7 | -15.2 | 55.9* | 40.0 | -13.4 | 43.5* | 90.3*
COC(=O)c1ccc(Cl)c(NS(=O)(=O)c2ccc3c(c2)OCCO3)c1 | . | -36.7 | 26.9 | 53.0* | 41.5 | 2.0 | 46.8* | 54.8*
C[C@H]1CN([C@@H](C)CO)C(=O)c2cc(NS(=O)(=O)c3ccc(Cl)cc3)ccc2O[C@@H]1CN(C)C(=O)Nc1ccc(C(F)(F)F)cc1 | 12.5 | . | . | . | . | . | . | .
Cc1ccc(C)c(NC(=O)C(Sc2nc3ccccc3c(=O)n2CC(C)C)c2ccccc2)c1 (stereo not given) | 8.6 | 70.1 | . | 83.5* | 28.1 | 5.4 | 63.0* | 82.7*
Cc1cc(C)c2nc(C(F)(F)F)c(C#N)c(N)c2c1 | . | 11.0 | -8.4 | 70.9* | -2.5 | -7.8 | 86.1* | 55.0*
O=C(c1cc(COc2ccc3ncccc3c2)on1)N1CCCC1 | -11.7 | 68.2 | 36.3 | -0.8 | 3.7 | 42.2 | . | .
COc1ccc(Cc2c(-c3ccc(C)cc3)nc3c(C)cc(Br)cn23)c(C)c1 | 22.2 | -7.4 | . | . | . | . | . | .
